Reference: PubChem BioAssay AID2315 (National Center for Advancing Translational Sciences (NCATS), 2010)
The campaign covered roughly 290,000 compounds. About 27,000 (9.3%) were called active. Shown is part of a subset that was picked to be rich in actives. Unmarked numbers belong to inactive results. Cut-off read from the data, not from the text of the source: active = inhibition mostly above about 28% (no sharp cut-off); inactive = mostly below about 43%.

test: A qHTS for Small Molecule Inhibitors of Shiga Toxin; details: Vero cells, Shiga toxin protein synthesis inhibition reporter; at 38.7 µM, hits give high values; for inhibition: 0% is about no effect

SMILES	inhibition
CC(=O)Oc1ccccc1C(=O)Nc1ncc([N+](=O)[O-])s1	77.1% (active)
Cc1cc(/C=C2/C(=N)N3C(=NC2=O)SN=C3S(C)(=O)=O)c(C)n1-c1ccccc1	98% (active)
CN(C)c1ccc(/C=C2\NC(=S)N(Cc3ccccc3)C2=O)cc1	3.47%
COc1ccc(OCc2nnc3n2N=C(c2ccccc2)C(CC(=O)O)S3)cc1 (stereo not drawn)	-9.4%
C#CCOc1ccccc1/C=C1/C(=O)ON=C1C	3.31%
CCc1ccccc1NC(=O)c1ccc2snnc2c1	-5.07%
COCC1CCN(C(=O)CCc2nnc(C3(c4ccc(Cl)cc4)CCC3)o2)C1 (stereo not drawn)	59.4% (active)
COc1ccc(-n2nc(C(=O)Nc3cc(OC)c(OC)c(OC)c3)c3ccccc3c2=O)c(OC)c1	-1.7%
N#Cc1cc([N+](=O)[O-])ccc1NCC1CCCO1 (stereo not drawn)	-5.89%
CCCOc1ccc(Cc2c(O)nc(N)[nH]c2=O)cc1C	1.67%
O=C(C(=O)N1CCc2ccccc2C1)N1CCc2ccccc2C1	8.23%
Nc1nnc(SCCN2C(=O)c3ccccc3S2(=O)=O)s1	-8.37%
Cc1cccc(C(=O)Nc2ccc(CC(=O)O)cc2)c1	18.5%
Cc1ccc(S(=O)(=O)CC(=O)NC(C)c2ccccc2)cc1 (stereo not drawn)	-1.44%
Cc1c(CCC(=O)O)c(=O)oc2c(C)c(OCc3ccccc3Cl)ccc12	-3.03%
Cc1ccc(N=Nc2c(C)[nH]n(-c3ccccc3)c2=O)cc1	25.5%
Cc1ccc2c(c1)N(CC(=O)NCCCN1CCCCC1)C(=O)c1cccnc1O2	2.73%
Cc1c(C)n(Cc2ccc(Cl)cc2)c2ccc(C(=O)NCCCN3CCOCC3)cc12	-12.7%
CN1CCN(Cc2c(C(=O)N3CCc4ccccc4C3)nc3ccc(Cl)cn23)CC1	-6.16%
Cc1ccc(C(=O)N/C(=C/c2cccs2)C(=O)NCC2CCCO2)cc1 (stereo not drawn)	16.9%
CC(=O)c1ccc2c(ccc3ccccc32)c1	50.4% (active)
Cc1cc(NC(=O)c2cnn3cccnc23)n(-c2ccccc2)n1	-5.01%
COc1ccc(-c2nc(CS(=O)(=O)CC(=O)NCc3cccc(Br)c3)c(C)o2)cc1	4.36%
COc1ccc(OC)c(CCNC(=O)CCn2ccc3cc(S(=O)(=O)N4CCCC4)ccc32)c1	1.48%
COc1ccc(-c2nc3cc([N+](=O)[O-])ccc3o2)cc1OC	27.9%

SMILES	inhibition
COc1ccc(CNC(=O)Cc2ccc(-c3ccccc3)cc2)cc1OC	-1.2%
CC(=O)c1ccc(NC(=O)Nc2ccc([N+](=O)[O-])cc2C)cc1	-6.96%
COc1ccc(C(=O)NC(=S)Nc2ccccc2N2CCN(S(C)(=O)=O)CC2)cc1OC	-2.05%
O=C(Cc1cccc2ccccc12)Nc1ccc2oc(-c3ccccc3)nc2c1	74.8% (active)
N#CC(C#N)=CN=c1ccn(Cc2ccc(Cl)cc2Cl)cc1	1.18%
Cc1ccc(Nc2nc(-c3sc(NC(=O)c4ccccc4)nc3C)cs2)cc1	16.8%
Cc1cccc(N2C(=O)SC(N(CC(=O)O)c3cccc(C)c3)C2=O)c1 (stereo not drawn)	49.7%
Cc1c(S(=O)(=O)NC(C)c2ccccc2)c(=O)n(C)c(=O)n1C (stereo not drawn)	-36.1%
CCC(O)C1CCN(Cc2cn(-c3ccc(OC)cc3)nc2-c2cccc(F)c2)CC1 (stereo not drawn)	50.9%
CN(C)c1ccnc2sc3c(=O)n(Cc4ccccc4)cnc3c12	-12.3%
Nc1ccc(-c2nnc(-c3ccccc3)o2)cc1	71.6% (active)
COc1cc(C(=O)N2CCN(C3CCC(C)CC3)CC2)cc(OC)c1OC (stereo not drawn)	-9.82%
CC1(C)Cc2c(sc(NC(=O)C(=O)NCC3CCCO3)c2C(=O)O)CO1 (stereo not drawn)	-2.38%
COC(=O)/C=C/C(=O)NCc1ccco1	18.7%
O=C(N/N=C/c1ccc(Cl)c(Cl)c1)c1ccc2nc[nH]c2c1	23.8%
O=C(CN1CCC(O)(c2cccc(C(F)(F)F)c2)CC1)NCCc1ccccc1	-6.9%
O=C(Cc1cccc2ccccc12)NCCC1=CCCCC1	-13.5%
Cc1cc(NC(=O)CCN2CCN(Cc3ccccc3)CC2)ccc1Br	3.31%
CCOC(=O)CSc1nc2ccc(C)cc2n2cnnc12	9.64%
CC(=O)c1ccc(NC(=O)c2sc3nc4n(c(=O)c3c2C)CCCCC4)cc1	81.1% (active)
CCOCCOC(=O)C1=C(C)NC(=O)NC1c1ccc2c(c1)OCO2 (stereo not drawn)	-11.9%
CCOc1ccc(/C(O)=C2\C(=O)C(=O)N(c3ccc(OC)cc3)C2c2ccccc2[N+](=O)[O-])cc1 (stereo not drawn)	26.8% (active)
Cc1cccc(NC(=O)CSc2nnc(-c3ccco3)o2)c1	-23.3%
Cc1cccc(NC(=O)c2cc([N+](=O)[O-])ccc2N2CCN(C)CC2)c1	1.74%
COCCC(=O)N1CCC(Oc2ccc(C(=O)NCc3ccon3)cc2)CC1	-10.3%

SMILES	inhibition
COC(=O)[C@H](Cc1ccccc1)NC(=O)[C@@H]1C[C@H]1[C@@H](NC(=O)OCc1ccccc1)c1ccccc1	-13%
COc1ccc2[nH]c(=O)c(-c3noc(-c4ccc(F)cc4)n3)cc2c1	69.3% (active)
CCCC(=O)Nc1nc2ccc(NC(=O)c3c(F)c(F)c(OC)c(F)c3F)cc2s1	-15.8%
COc1cccc(C(=O)Nc2nnc(S(=O)(=O)N3CCCCC3)s2)c1	6.87%
S=C(Nc1ccc(Cl)cc1Cl)N1CCCC1	88.2% (active)
Brc1ccc(CSc2ccc(-c3ccco3)nn2)cc1	99.8% (active)
O=C(O)C1CC=CCC1C(=O)Nc1ccccc1C(=O)N1CCN(c2ccccc2)CC1 (stereo not drawn)	-42.2%
O=C(O)c1cc(S(=O)(=O)N(Cc2ccccc2)c2ccccc2)ccc1Cl	-7.94%
CCOC(=O)C1C/C(=C\C(C)=O)c2cccc(C(F)(F)F)c2O1 (stereo not drawn)	inactive
C[C@H]1[C@H]2c3nc4ccccc4n3C[C@H]1ON2C1CCCCC1	-7.22%
Cc1cc2cc(CNC(=O)c3ccc(S(=O)(=O)N4CCOCC4)cc3)ccc2[nH]1	-6.18%
O=C(N/N=C/c1cccc([N+](=O)[O-])c1)c1ccncc1	22.3%
Cc1c(OC(C)C(=O)N[C@@H](Cc2ccccc2)C(=O)O)ccc2c3c(c(=O)oc12)CCCC3 (stereo partly drawn)	-5.08%
N#CCC(=O)N/N=C/c1cn(Cc2ccc3ccccc3c2)c2ccccc12	-10.8%
Cc1ccc(C(=O)N(CC(=O)NC2CCCC2)c2ccc(F)cc2)s1	-7.38%
CCc1ccc(/C=N/NC(=O)c2nnn(-c3nonc3N)c2CN2CCc3ccccc32)cc1	-4.83%
Cc1ccc(CNC(=O)CCC(=O)N2CC(C)Sc3ccccc32)cc1 (stereo not drawn)	10.9%
COc1cccc(CC(=O)Nc2ccc(-c3csc(C)n3)cc2)c1	28.8% (active)
Cc1csc(=NC(=O)c2ccccc2)n1CCO	-11%
COc1ccccc1Nc1ncnc2c1oc1ccccc12	53.4% (active)
C=CCOc1nc2c(c(=O)n(C)c(=O)n2C)n1Cc1ccc(Cl)cc1Cl	-1.49%
CN(Cc1cc2cc(F)ccc2[nH]1)Cc1nc(-c2cnccn2)no1	-4.61%
CCCCCCn1cc(C(=O)O)c(=O)c2cc(F)c(N3CCCCC3)cc21	33.7%
Cc1cccc(NC(=S)NCCN(C2CCCCC2)C2CCCC2)c1	19.2%
CCN(CC)CCNC(=O)Cn1cnc2sc(C)c(S(=O)(=O)N3CCOCC3)c2c1=O	-2.57%

SMILES	inhibition
COc1ccc2[nH]c(C(=O)Nc3ccccc3Cl)cc2c1	46.8% (active)
Cn1c(=O)c2c(nc(OCc3cccnc3)n2Cc2ccccc2)n(C)c1=O	39.2% (active)
CN(C)CCNC(=O)c1[nH]nc2c1CCc1ccccc1-2	35.7%
COc1cc(OC)c(OC)cc1CN1CCN(C(=O)c2cccc3ccccc23)CC1	-8.18%
O=C(NCC(=O)N(c1ccccc1)C(C(=O)NCC1CCCO1)c1ccccc1)c1cccs1 (stereo not drawn)	-3.3%
COc1cc2ccccc2cc1C(=O)Nc1ccccc1C	32.5% (active)
O=C(O)CC/C(=C\c1cc2c(cc1Br)OCO2)c1nc2ccccc2s1	-7.28%
C=CCNC(=S)/N=c1/ccccn1Cc1ccccc1	2.67%
Cc1ccc(C(=O)Oc2ccc(C(=S)N3CCOCC3)cc2)cc1	3.46%
CC(=O)O[C@H]1c2ccccc2-c2ccccc2[C@@H]1OC(C)=O	-4.45%
Nc1ccccc1SC(C[N+](=O)[O-])c1ccccc1 (stereo not drawn)	77.6% (active)
O=C(c1cccs1)C1C(c2ccc(Br)cc2)NC(=S)NC1(O)C(F)(F)F (stereo not drawn)	69.1% (active)
C=CCN1CCN(C(=O)CCCc2ccccc2)CC1	9.38%
CCOc1ccc(C(=O)Nc2ccc(CN3CCOCC3)cc2)cc1Cl	9.47%
Cc1ccc(Cn2ccc(NC(=O)c3cc(C(C)C)on3)n2)cc1	84.3% (active)
COc1ccc(/C=C(\C#N)C(=O)ONC2=NCCCCC2)cc1	20.9%
Cc1nn(C(C)C(=O)N2CCOCC2)c(=O)c2nn(-c3ccccc3)c(C)c12 (stereo not drawn)	-9.86%
COc1ccc(NC(=O)Nc2cccc3cccnc23)cc1	79.2% (active)
CCC(=O)Nc1ccc(C(=O)NNC(=O)c2ccc(Cl)cc2)cc1	21.7%
O=C(Cn1c(=O)sc2ccccc21)Nc1nc2c(s1)CCCC2	22.4%
COc1ccc(N/C=C(\C2OC(=O)c3ccccc32)[N+](=O)[O-])cc1 (stereo not drawn)	15.2%
O=C(CCCN1CCc2[nH]c3ccc(F)cc3c2C1)c1ccc(F)cc1	-5.56%
COc1ccccc1NC(=O)CSc1nc2sc3c(c2c(=O)n1-c1ccccc1)CCN(C)C3	35.8% (active)
